# The list is not random: actives were taken first. Their share in the collection is about 0.5%.
# TRb-SRC2 inh: TRbeta-SRC2 interaction inhibition; P10828; TRbeta-SRC2 peptide binding, fluorescence polarization; receptor liganded with 1 µM T3; Potency, µM (titrated, usually from 106 µM), without a hit: top-dose activity change, negative = inhibition, hits mostly inhibitors; actives 0.065% (n = 280,000);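 also: potency is read from the fitted curve at half-maximal effect; plate controls were bound peptide for no effect and peptide without receptor for full effect; nearly all actives have a fitted effect of over 50% in size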
#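 TRb LBD 0.6 uM + Texas Red SRC2 peptide 20 nM, 1 uM T3, Tris buffer w/ 5% DMSO; compound pinned, 5 h RT; FP read ex 555/em 632; normalized to unbound and bound controls.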
# TexasRed fluor: counter-screen for TRb-SRC2 inhibitors: fluorescence interference; TRb/SRC2 Texas Red total fluorescence interference; Potency, µM (top dose mostly 106 µM), for inactives: at the top dose fluorescence change, negative = quenching; actives 0.29% (n = 280,000); AID 1479; active = well fitted curve in either direction with a large enough effect; inconclusive = small, poorly fitted or top-dose-only effect; also: potency is read from the fitted curve at half-maximal effect; % is scaled to controls: 0 for no effect and ±100 for the full control effect
#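 Human TRb ligand-binding domain at 0.6 uM with 20 nM Texas Red SRC2 peptide in Tris buffer containing 1 uM T3 and 5% DMSO, incubated with compound 5 h at ambient temperature. Total fluorescence (555/632 nm) calculated as parallel + 2 × perpendicular.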
# MLL CXXC-DNA inh: MLL CXXC-DNA interaction inhibition; actives 0.037% (n = 290,000); Potency, µM (series often up to 115 µM), for the others: at the top dose activity change, negative = inhibition, usual class: inhibitors; MLL-CXXC / FITC-HOXA9 DNA fluorescence polarization; AID 2662; Q03164; active = well fitted inhibition curve with a large enough effect in the polarisation, with a control signal flat, not every such curve was filed as active; inconclusive = small, poorly fitted or top-dose-only effect, or effect the other way, or a change in a side signal; inactive = no such curve, though single readings can be large or run the other way; the % refers to the polarisation; also: potency is read from the fitted curve at half-maximal effect
#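 Purified MLL-CXXC (added from a 7 uM solution) was preincubated 5 min at ambient with pinned compounds in 50 mM Tris-HCl pH 7.5, 50 mM NaCl, 1 mM DTT, 0.05% BSA. Fluorescein-labeled HOX-A9 DNA (50 nM solution) followed, 30 min, then polarization read.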
# RGS12 GoLoco inh: inhibitors of human Gai1-RGS12 GoLoco interaction (red fluorophore); P63096; actives 0.44% (n = 230,000); Potency, µM (highest dose often 61.6 µM), for inactives: at the highest dose activity, negative = inhibition, actives largely listed as inhibitors; Gai1:RGS12 GoLoco peptide FP, rhodamine, 10 min; active = well fitted inhibition curve with a large enough effect, not every such curve was filed as active; inactive = no such curve, though single readings can be large or run the other way; also: potency is read from the fitted curve at half-maximal effect; % is scaled to controls: 0 for no effect and ±100 for the full control effect; nearly all actives have a fitted effect of over 30% in size
# Menin MLL FP TR: menin-MLL binding inhibition, Texas Red mutant peptide; O00255; Menin + Texas Red MLL mutant peptide, fluorescence polarization; Potency, µM (series often up to 61.6 µM), for the others: at the top dose FP activity change, negative = inhibition, actives largely listed as inhibitors; actives 0.23% (n = 270,000); AID 1768; active = well fitted inhibition curve with a large enough effect in the polarisation, with a control signal flat, not every such curve was filed as active; inconclusive = small, poorly fitted or top-dose-only effect, or effect the other way, or a change in a side signal; inactive = no such curve, though single readings can be large or run the other way; the % refers to the polarisation; also: potency is read from the fitted curve at half-maximal effect; % of control where 0% means no effect
# Menin-MLL FL inh: inhibitors of human menin-MLL interaction, wild-type MLL peptide. FP activity change, % at 61.4 µM. Fluorescence polarization, fluorescein-MLL peptide displacement from menin. 290,000 tested, under 10 active. AID 1766; active = well fitted curve in the direction sought with a large enough effect in the polarisation, not every such curve was filed as active; inconclusive = small, poorly fitted or top-dose-only effect, or effect the other way, or a change in a side signal; inactive = no such curve, though single readings can be large or run the other way; the % refers to the polarisation; also: % of control where 0% means no effect
# MLL CXXC Fl: disrupts human MLL CXXC domain binding to DNA. shares compounds with MLL CXXC-DNA inh. MLL CXXC-DNA binding, fluorescein FP. Potency, µM (doses to about 345 µM), for inactives: top-dose activity change, negative = inhibition, actives largely listed as inhibitors. actives 70% (n = 200); also: potency is read from the fitted curve at half-maximal effect; nearly all actives have a fitted effect of over 80% in size
# MLL CXXC TxRed: inhibitors of human MLL CXXC domain-DNA interaction, Texas Red format | shares compounds with MLL CXXC-DNA inh | MLL CXXC-DNA binding, Texas Red fluorescence polarization | Potency, µM (top dose mostly 345 µM), without a hit: at the highest dose activity change, negative = inhibition, most hits filed as inhibitors | actives 40% (n = 200) | AID 624161; also: potency is read from the fitted curve at half-maximal effect; % is scaled to controls: 0 for no effect and ±100 for the full control effect; nearly all actives have a fitted effect of over 75% in size
# MLL CXXC TRF: disrupts human MLL CXXC domain binding to DNA by HTRF; shares compounds with MLL CXXC-DNA inh; MLL CXXC-DNA binding, HTRF, biochemical; Potency, µM (top dose mostly 172 µM), inactives show at the top dose activity change, negative = inhibition, usual class: inhibitors; actives 30% (n = 210); AID 624162; also: % is scaled to controls: 0 for no effect and ±100 for the full control effect; nearly all actives have a fitted effect of over 80% in size
# Numbers without * were called inactive; ? = inconclusive; / = no result shown; [ ] = remark or other dose. Unless noted, calls follow the shape of the dose curve; as a rule, active = well fitted curve in the direction sought with a large enough effect; inconclusive = small, poorly fitted or top-dose-only effect, or another doubt; inactive = no such curve, though single readings can be large; an effect the other way counts as inactive or inconclusive.
SMILES,TRb-SRC2 inh,TexasRed fluor,MLL CXXC-DNA inh,RGS12 GoLoco inh,Menin MLL FP TR,Menin-MLL FL inh,MLL CXXC Fl,MLL CXXC TxRed,MLL CXXC TRF
CCn1c(=Nc2ccc(N3CCOCC3)cc2)ccc2ccccc21,0%,-1%,-2%,0%,2%,-3,/,/,/
COc1ccc(OC)c(C(C)NC(=O)Cn2c(=O)cc(C)c3c(C)nn(-c4ccc(C)cc4)c32)c1 (stereo not drawn),0%,-1%,/,/,/,/,/,/,/
CCc1nc2ccc(C(=O)NCCc3ccc(OC)c(OC)c3)cc2nc1CC,-4%,-1%,6%,/,4%,-1,/,/,/
CCC(C)(C)C(=O)Nc1cc([N+](=O)[O-])ccc1Cl,-4%,-2%,-14%,-3%,-5%,4,/,/,/
O=C(CSC1=NS(=O)(=O)c2ccccc21)Nc1ccccc1,-6%,2%,32µM*,-26%,-1%,1,-2%,113µM*,24µM*
Cc1ccc(-c2nonc2NC(=O)c2ccco2)cc1C,-5%,-1%,/,/,/,/,/,/,/
CN(c1ccc(OCC(=O)OCC(=O)Nc2ccc(Br)cc2)cc1)S(=O)(=O)c1cccs1,-4%,-2%,5%,11%,?,4,/,/,/
NC(=O)CN1C(=O)C(=O)N(Cc2cccc(Cl)c2)C1=O,/,/,?,/,3%,2,66%,-9%,-3%
COc1ccccc1-c1cc(C(=O)Nc2cc(Cl)ccc2O)no1,2%,5%,/,/,/,/,/,/,/
Brc1cccc(C2Nc3cccc4cccc(c34)N2)c1,/,/,10%,/,?,2,/,/,/
O=c1nc2c(O)cccn2c2c1c(=O)[nH]c1ccccc12,3%,4%,32µM*,24%,0%,?,4µM*,?,?
N#CC(C#N)=C1C=C2C=C(N3CCCCC3)CCC2CC1 (stereo not drawn),-14%,8%,?,63%,?,/,0.14µM*,126µM*,199%
Cc1cccc(-n2c(C)cc(C=C3C(=O)c4ccccc4C3=O)c2C)c1,14%,-1%,32µM*,-13%,?,?,142µM*,?,41%
Cc1ccccc1S(=O)(=O)NC1OC(=O)C(Cl)=C1Cl (stereo not drawn),-10%,-1%,?,3%,0%,2,45µM*,159µM*,?
O=C1C(=Cc2cccs2)C(=O)c2ccccc21,-2%,1%,?,-2%,10%,-4,22µM*,?,15%
Cc1ccc(NC(=O)CC(=O)Nc2ccc(C)cc2C)c(C)c1,/,/,8%,/,?,0,/,/,/
Cc1ccc(NC(=O)CN2C(=O)N/C(=C/c3cccn3-c3ccc(C(=O)O)cc3)C2=O)cc1,5%,-13%,-2%,7%,20%,10,/,/,/
Cc1ccc(SC(C)C(=O)Nc2ccccc2-c2ccccc2)cc1 (stereo not drawn),-7%,-4%,-2%,-4%,?,5,/,/,/
CN1C(=O)C[C@H](C(=O)O)[C@@H]1c1cccnc1,6%,-4%,/,/,-6%,0,/,/,/
COc1ccc2c(c1)c1c(c(=O)n(-c3ccccc3C)c(=O)n1CC(=O)N1CCCC1)n2C,-1%,-5%,/,/,/,/,/,/,/
COc1ccc2cc(Br)ccc2c1CC(=O)NCC1CCCO1 (stereo not drawn),-1%,-5%,32µM*,9%,3%,1,-1%,30%,29%
O=C(O)/C=C/C(=O)c1c(-c2ccccc2)[nH]c2ccccc12,/,/,?,/,80%,5,7.1µM*,159µM*,49µM*
Cc1ccc(C)c(NC(=O)CN(CCc2ccccc2)S(=O)(=O)c2ccccc2)c1,-2%,2%,/,/,/,/,/,/,/
CC(=O)Oc1ccc2c(c1)Oc1cc(OC(C)=O)ccc1C21OC(=O)c2ccccc21,-12%,-68%,?,-3%,?,?,0.022µM*,34%,3%
O=C(COc1ccc(F)cc1)N(c1ccccn1)C1CCCCC1,0%,0%,-6%,1%,0%,5,/,/,/
SMILES,TRb-SRC2 inh,TexasRed fluor,MLL CXXC-DNA inh,RGS12 GoLoco inh,Menin MLL FP TR,Menin-MLL FL inh,MLL CXXC Fl,MLL CXXC TxRed,MLL CXXC TRF
O=c1[nH]c(S)c(/C=C2\C=Nc3ccccc32)s1,0%,-6%,35µM*,6%,/,?,126µM*,?,?
CCOc1ccc(-c2cc(-c3nc(-c4ccc(OC)c(OC)c4)no3)[nH]n2)cc1,3%,-1%,/,/,/,/,/,/,/
CCOC(=O)C(=Cc1ccc(F)cc1)C(=O)OCC,-8%,1%,-2%,7%,?,3,/,/,/
COc1ccc(C2(CNC(=O)C(=O)Nc3ccccc3C)CCCC2)cc1OC,1%,0%,/,/,/,/,/,/,/
O=C(O)C(c1ccc(Cl)cc1)c1ccc(Cl)cc1,0%[201 µM],-4%[201 µM],/,/,/,/,/,/,/
O=C(Nc1cc(C(=O)Nc2ccc(S(=O)(=O)O)cc2S(=O)(=O)O)cc(C(=O)Nc2ccc(S(=O)(=O)O)cc2S(=O)(=O)O)c1)Nc1cc(C(=O)Nc2ccc(S(=O)(=O)O)cc2S(=O)(=O)O)cc(C(=O)Nc2ccc(S(=O)(=O)O)cc2S(=O)(=O)O)c1,-6%,-3%,3.5µM*,117%,?,?,4.5µM*,11µM*,3.1µM*

# Screens deposited in PubChem BioAssay by National Center for Advancing Translational Sciences (NCATS).
